The results in this text go back to PubChem BioAssay AID434973 (Sanford-Burnham Center for Chemical Genomics, 2010).

One may read the inhibition as the drop in the measured response relative to a control, in per cent.

The structures appear in SMILES notation. The campaign covered roughly 330,000 compounds. About 4,900 (1.5%) were called active. The entries come from a sample that favours actives as a whole. A number with no mark means an inactive call.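 Rule for the calls: active = inhibition above about 50% at the single test dose (limit read from the data); inactive = the rest.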

The target in this test is Sentrin-specific protease 7 (Homo sapiens) (UniProt Q9BQF6). Put plainly: blockers of human SENP7 peptidase activity – biochemical, luminescence, uHTS, primary screen (AID 434973).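 Note: plate controls were DMSO with enzyme for no effect and no enzyme buffer wells for full effect.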 To be noted: recombinant SENP7, Z-RLRGG-aminoluciferin luminescence, 40 min; at 5 µM; active compounds read high.
Turning to `O=C(Nc1cccc(NC(=O)c2cccc(F)c2)c1)c1ccccc1`, the inhibition is -10.7%.

`FC(F)(F)c1ccnc(Oc2ccc(C3=NCCS3)cc2)c1`: the inhibition was 67.2% (active).

Regarding `O=C(COC(=O)C12CC3CC(CC(O)(C3)C1)C2)NC12CC3CC(CC(C3)C1)C2`, the inhibition was -5.6%.

Consider `CC(=O)Oc1ccc2c(=O)oc(-c3ccc([N+](=O)[O-])cc3)nc2c1`, for which the inhibition was 97.5% (active).

Take `CSCc1ccc(C(=O)Nc2cc(C)cc(C)c2)cc1`: the inhibition is 75.3% (active).

Turning to `CN1C/C(=C/c2cccs2)C(=O)/C(=C\c2cccs2)C1`, the inhibition was 7.35%.

For the compound `CCCCn1nc(C(=O)N2CCc3ccccc32)c2ccccc2c1=O`, the inhibition is 2.25%.

For the compound `CC(=O)c1sc(N/N=C\c2ccc(C)cc2)nc1C`, the inhibition is 17.2%.

As for `O=C(c1ccc(F)cc1)n1c(=S)nc2ccccn21`, the inhibition is 96.3% (active).

For the compound `Cc1cc(C(=O)NNC(=O)c2ccccc2O)c(C)o1`, the inhibition is 9.67%.

For `CC(=O)NC1C(Oc2ccc(C=O)cc2)OC(COC(C)=O)C(OC(C)=O)C1OC(C)=O` (stereo unspecified), the inhibition was 5.78%.

Take `CCN(CC)c1ccc(/C=N/NC(=O)CNC(=O)c2cccs2)cc1`: the inhibition is 2.87%.

As for `Fc1ccc2nc(Nc3nc4c(s3)CCCC4)sc2c1`, the inhibition is 9.46%.

With `Cc1cc(C)nc(SCc2cn3c(C)cc(C)nc3n2)n1`, the inhibition is 3.49%.

In the case of `COc1cc(SC)ccc1C(=O)NNC(=O)C1COc2ccccc2O1` (stereo unspecified), the inhibition is 5.69%.

As for `CCCC(=O)Nc1nnc(CC(=O)OCC)s1`, the inhibition is -2.16%.

As to `O=C(COc1cccc(Cl)c1)NCc1ccccc1`, the inhibition was -0.414%.

As for `COC(=O)[C@]1(Cc2ccccc2)N[C@H](CN(C)S(=O)(=O)c2ccc(F)cc2)[C@@H]2C(=O)N(Cc3ccccc3)C(=O)[C@@H]21`, the inhibition is 1.87%.

As to `O=C(NCCCc1ccccc1)C1CCC(CNc2c(N3CCCCC3)c(=O)c2=O)CC1` (stereo unspecified), the inhibition was 3.15%.

`COc1cc(C(=O)N2CCN(C)CC2)cc(OC)c1OC`: the inhibition was -4.77%.

In the case of `CN(c1ccc2nc3ccccc3c(=O)n2n1)C1CCCCC1`, the inhibition is 93.7% (active).

For `O=C(N/N=C/c1ccc(OC(=O)c2ccccc2Cl)cc1)c1ccc(O)cc1`, the inhibition is 4.1%.

In the case of `CC(NCc1ccccc1OC1CCCC1)c1ccccc1` (stereo unspecified), the inhibition was 8.44%.

As to `CC(NC(=O)c1ccco1)c1ccc2c(c1)OCO2` (stereo unspecified), the inhibition was 9%.

For `CC(NC(=O)Nc1cccc([N+](=O)[O-])c1)c1ccc2c(c1)OCO2` (stereo unspecified), the inhibition is 3.89%.

On to `CC(=O)C1C(c2ccc(Cl)cc2)c2c(n[nH]c2C)CC1(C)O` (stereo unspecified), for which the inhibition is -1.26%.

`Cc1ccc(NC(=O)Nc2nnc(-c3ccncc3)s2)cc1`: the inhibition is -3.06%.

For `CSc1cccc(NC(=O)CSc2ccccc2)c1`, the inhibition was 4.87%.

In the case of `O=c1[nH]c(/C=C\c2cccc(C(F)(F)F)c2)nc(O)c1[N+](=O)[O-]`, the inhibition was 11.2%.

Regarding `Cc1nonc1NC(=O)c1oc2ccccc2c1C`, the inhibition is -17.1%.

Turning to `COc1ccc(/C(C)=N/N2CCOCC2)c(O)c1`, the inhibition is 9.39%.

For the compound `O=C(NC(Nc1nc2ccc([N+](=O)[O-])cc2s1)(C(F)(F)F)C(F)(F)F)c1ccccc1`, the inhibition was 3.23%.

Turning to `CCOC(=O)C(NC(=O)CC(C)C)(Nc1sc2c(c1C(N)=O)CCCC2)C(F)(F)F` (stereo unspecified), the inhibition is -5.57%.

For `CC1Cc2ccccc2N1C1=CC(=O)CC(C)(C)C1` (stereo unspecified), the inhibition was -3.44%.

As for `Cc1ccc(NC(=O)CSCC(=O)Nc2sccc2C#N)cc1`, the inhibition is 1.52%.

On to `Cc1ccc(-c2cc(N)on2)cc1`, for which the inhibition was -4.29%.

`CCOC(=O)c1ccc(Nc2cc(C)nc3nc(C)nn23)cc1`: the inhibition was 0.148%.

With `CCCc1cc(=O)oc2c(C)c(OCC(=O)Nc3ccccn3)ccc12`, the inhibition was 70.1% (active).

For the compound `O=C(Cn1c(=S)nc2ccccn21)N1CCc2ccccc2C1`, the inhibition was -0.589%.

On to `O=C(COC(=O)c1ccccn1)NNC(=O)c1ccc(Br)cc1`, for which the inhibition is 8.04%.

On to `Cc1nc2cc(NC(=O)Nc3cccc(F)c3)ccc2n1C`, for which the inhibition is 96.5% (active).

On to `Cc1c(NC(=S)NC(=O)CCc2ccccc2)c(=O)n(-c2ccccc2)n1C`, for which the inhibition was -7.18%.

As to `COc1ccc(C(C)NC(=O)C2CCCC2)cc1` (stereo unspecified), the inhibition is 1.04%.

As to `C/C(=N\NC(=O)c1ccc(C)cc1)C1C(=O)c2ccccc2C1=O`, the inhibition is 77.1% (active).

On to `COc1ccc(C(CCN(Cc2ccc(OC)c(OC)c2)C(=O)CCl)c2ccccc2)cc1` (stereo unspecified), for which the inhibition is -4.24%.

With `Cc1ccc(/C(N)=N/OC(=O)COc2ccc(Cl)c(C)c2)cc1`, the inhibition is -1.43%.

As for `COc1ccc(NC(=O)NN2CCN(C)CC2)c(OC)c1`, the inhibition was 0.214%.

For `Nc1ccc(-c2nnc(-c3ccccc3)o2)cc1`, the inhibition is 49.9%.

For the compound `O=C(Nc1ccccc1F)c1ccc2c(c1)OCO2`, the inhibition was 67.5% (active).

For the compound `CC(C)c1ccc(C(=O)OC2CCOC2=O)cc1` (stereo unspecified), the inhibition was 5.83%.

In the case of `COc1ccc2cc(C(=O)C3CCCN(C(=O)c4sc(C)nc4C)C3)ccc2c1` (stereo unspecified), the inhibition was -3.44%.

Take `Cc1ccc2sc(NNC(=O)c3ccc4c(c3)OCCO4)nc2c1C`: the inhibition is 2.93%.

`CCOCCCNC(=O)C1(O)c2cc(Br)ccc2NC(=O)N1c1ccc(C)c(C)c1` (stereo unspecified): the inhibition was 8.05%.

As to `Clc1ccccc1SCc1nc2ccccc2[nH]1`, the inhibition is 35.5%.

Take `COc1ccc(C(=O)Nc2ccccc2C(=O)N/N=C/c2ccc(O)c(OC)c2)cc1`: the inhibition is 101% (active).

Consider `CCC(C)(C(=O)NC1CCCC1)N(C(=O)CNC(C)=O)c1ccc(C)cc1` (stereo unspecified), for which the inhibition is -2.07%.

As for `CCCC1CC(C)(C(=O)Cn2[nH]c(=O)ccc2=O)OC1=O` (stereo unspecified), the inhibition was -0.683%.

On to `COc1ccc(NC(=O)C2COc3ccccc3O2)cc1` (stereo unspecified), for which the inhibition was -20.8%.

In the case of `Cn1c(=O)c2c(ncn2CC(=O)N/N=C/c2cn[nH]c2-c2ccc(F)cc2)n(C)c1=O`, the inhibition was 1.2%.

In the case of `Cc1noc(C)c1C(=O)NC(C)c1ccc2c(c1)OCO2` (stereo unspecified), the inhibition is 1.47%.

Consider `CCC1C(=O)c2ccccc2N(C)C1=O` (stereo unspecified), for which the inhibition is -6.31%.

Regarding `COc1ccc(CNC(=O)COC(=O)c2c(C)nn(-c3ccccc3)c2C)cc1OC`, the inhibition was 4.03%.

Take `CC(C)Sc1ncnc2c1cnn2-c1ccccc1`: the inhibition was 45.7%.

Turning to `CCOC(=O)c1ccc(NC(=O)c2cc(=O)[nH]c3ccccc23)cc1`, the inhibition was 4.62%.

Take `N#Cc1ccccc1NC(=O)c1ccc2c(c1)OCO2`: the inhibition was 2.46%.

Turning to `CN1CCN(CCNC(=O)Nc2ccccc2[N+](=O)[O-])CC1`, the inhibition was -10.6%.

On to `COc1ccc(CNC(=O)CN(Cc2ccccc2Cl)C(=O)c2csnn2)cc1`, for which the inhibition is -0.595%.

In the case of `Cc1c(-c2ccccc2)n[nH]c1C(=O)N=Nc1c(O)[nH]c2ccccc12`, the inhibition was 84.6% (active).

Take `CCOC(=O)c1cnc(Nc2nc3ccccc3o2)nc1CSC(=S)N1CCCCC1`: the inhibition is 0.449%.

On to `Cc1ncc(CC(=O)n2cc(C(=O)c3cc(Cl)ccc3O)cn2)s1`, for which the inhibition is 0.896%.

In the case of `N#Cc1ccc(OCc2nnc(-c3ccc([N+](=O)[O-])cc3)o2)cc1`, the inhibition was -0.787%.

With `CCCCCc1ccc(-c2ccc(OCC)cc2)nc1`, the inhibition is 11.8%.

With `COc1cc(C(=O)OCC(=O)NC23CC4CC(CC(C4)C2)C3)cc(OC)c1OC`, the inhibition is 7.88%.

For the compound `Fc1ccccc1-c1cc2cc3c(cc2cn1)OCO3`, the inhibition is 77.3% (active).

`Cc1cc(N2CCOCC2)nc(-c2ccc(Br)cc2)n1`: the inhibition is -7.07%.

As to `Cc1ccc(C(=O)Nc2ccc(NC(=O)c3cccs3)cc2)c(C)c1`, the inhibition was -5.29%.

As for `Cc1noc(C)c1COc1ccc2ccc(=O)oc2c1`, the inhibition is -8.22%.

Turning to `Cc1cc(N=Nc2ccc3ccccc3c2)ccc1O`, the inhibition is 97.5% (active).

For the compound `O=C1C(=O)N(CCN2CCOCC2)C(c2cccc(Cl)c2)/C1=C(/O)c1ccc2c(c1)OCO2` (stereo unspecified), the inhibition is 0%.

As to `O=C(Nc1ncccc1O)c1ccc(C(=O)c2ccccc2)cc1`, the inhibition was -3.01%.

On to `O=C(COC(=O)c1ccncc1)c1ccccc1`, for which the inhibition is -15%.

In the case of `O=C(Cc1ccc(S(=O)(=O)N2CCOCC2)s1)N1CCN(c2ccc(C(F)(F)F)cc2[N+](=O)[O-])CC1`, the inhibition is -8%.

For the compound `CCCCCc1ccc(-c2ccc(C(=O)O)cc2)nc1`, the inhibition was 92.8% (active).

Consider `CC(=O)Nc1ccc(C(=O)Nc2cccc(S(=O)(=O)NC3=NCCC3)c2)cc1`, for which the inhibition was -0.0847%.

As to `Cc1cnc(NC(=O)c2ccccn2)s1`, the inhibition was 82.8% (active).

Take `CC(=C/c1ccccc1)/C=N/NC(=O)c1cc(C)oc1C`: the inhibition was 73% (active).

As for `CS(=O)(=O)n1nc(-c2ccco2)nc1N`, the inhibition was 3.45%.

Take `CCN(CC)C(=O)CSc1ncnc2c1cnn2-c1ccccc1`: the inhibition is 2.6%.

In the case of `Cc1ccc(-c2cn(S(=O)(=O)c3cccc([N+](=O)[O-])c3)nc2N)cc1`, the inhibition is 1.39%.

`c1ccc(Nc2nc(-c3ccncc3)cs2)nc1`: the inhibition is 85.5% (active).

Turning to `CC(C)CC(=O)N/C(N)=N/c1nc2ccccc2s1`, the inhibition is 33.4%.

Turning to `O=C(O)c1ccc(/C=N/Nc2nc(N3CCCCC3)nc(N3CCCCC3)n2)cc1`, the inhibition is -3.32%.

Regarding `COc1ccc(C(=O)Nc2nc(-c3ccc(OC)cc3)c(-c3ccc([N+](=O)[O-])cc3)s2)cc1`, the inhibition is -0.702%.

Turning to `CC(C)n1cnc2c(NCc3ccccc3)cc(N[C@@H](CO)Cc3ccccc3)cc21`, the inhibition was 35.9%.

`C=C(Cl)COC(=O)C1C2C=CC(C2)C1C(=O)O` (stereo unspecified): the inhibition is -1.65%.

Turning to `CCc1ccc(NC(=O)C(=O)NNC(=O)c2cccs2)cc1`, the inhibition is 51.4% (active).

With `Cc1cccc(S(=O)(=O)N2CN(CC3CCCO3)c3nc4ccccc4nc32)c1` (stereo unspecified), the inhibition is -0.481%.

`O=C(NCc1cccc(Cl)c1)C1=CC=CN2CCS(=O)(=O)N=C12`: the inhibition is -0.294%.

In the case of `CCOC(=O)c1sc(NC(=O)c2ccncc2)nc1C`, the inhibition is 91.1% (active).

For `O=C(COC(=O)c1ccccn1)NNC(=O)c1ccc([N+](=O)[O-])cc1`, the inhibition was 4.18%.

As to `O=C(Nc1ccc2c(c1)CCC2)c1ccc(Br)s1`, the inhibition is 69.4% (active).
